Reference: PubChem BioAssay AID1159580 (chemical genetic matrix, 2015)
About 2,000 (36%) of roughly 5,500 compounds were called active. Not shown: some 18% with an inconclusive outcome. Rule as the data show it: active = normalized growth mostly below about 0.91 (no sharp cut-off); inconclusive = no clear call, values can overlap the other calls; inactive = mostly above about 0.92. The list shows a part of the results.

Experiment: chemical genetic growth profiling, strain panel (AID 1159580);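 also: tested at 20 µM; growth read once vehicle control cultures reached saturation at 30 °C; 1 = growth at the plate median or of vehicle wells; lower values mean less growth of the strain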
Conditions: growth OD

Measured: normalized growth

O=c1cccc2n1C[C@H]1CNCC2C1
inactive: S. cerevisiae deletion strains, locus YJR043C, strain POL32, stronger effect = lower value 1.01 | S. cerevisiae deletion strains, locus YJR066W, strain TOR1, stronger effect = lower value 0.988 | S. cerevisiae deletion strains, locus YKL009W, strain mrt4, stronger effect = lower value 1.02 | S. cerevisiae deletion strains, locus YKL068W, stronger effect = lower value 0.98 | S. cerevisiae deletion strains, locus YKL085W, strain MDH1 (second series), stronger effect = lower value 1 | S. cerevisiae deletion strains, locus YKL085W, strain MDH1, stronger effect = lower value 1 | S. cerevisiae deletion strains, locus YKL160W, strain elf1, stronger effect = lower value 0.984 | S. cerevisiae deletion strains, locus YKR001C, strain vps1, stronger effect = lower value 0.964 | S. cerevisiae deletion strains, locus YKR026C, strain gcn3, stronger effect = lower value 0.994 | S. cerevisiae deletion strains, locus YKR091W, strain srl3, stronger effect = lower value 1.01 | S. cerevisiae deletion strains, locus YLL001W, strain dnm1, stronger effect = lower value 0.95 | S. cerevisiae deletion strains, locus YLL026W, stronger effect = lower value 1.01 | S. cerevisiae deletion strains, locus YLL041C, strain sdh2, stronger effect = lower value 0.998 | S. cerevisiae deletion strains, locus YLR027C, strain aat2, stronger effect = lower value 1 | S. cerevisiae deletion strains, locus YLR039C, strain RIC1, stronger effect = lower value 1.01 | S. cerevisiae deletion strains, locus YLR058C, strain SHM2, stronger effect = lower value 1.01 | S. cerevisiae deletion strains, locus YLR102C, strain apc9, stronger effect = lower value 0.985 | S. cerevisiae deletion strains, locus YLR113W, strain HOG1, stronger effect = lower value 0.979 | S. cerevisiae deletion strains, locus YLR221C, strain rsa3, stronger effect = lower value 0.971 | S. cerevisiae deletion strains, locus YLR258W, strain gsy2, stronger effect = lower value 0.982 | S. cerevisiae deletion strains, locus YLR262C, strain YPT6 (second series), stronger effect = lower value 0.998 | S. cerevisiae deletion strains, locus YLR262C, strain YPT6, stronger effect = lower value 1.01 | S. cerevisiae deletion strains, locus YLR268W, strain sec22, stronger effect = lower value 0.971 | S. cerevisiae deletion strains, locus YLR320W, strain mms22, stronger effect = lower value 0.974 | S. cerevisiae deletion strains, locus YLR330W, strain CHS5, stronger effect = lower value 0.989 | S. cerevisiae deletion strains, locus YLR342W, strain FKS1 (second series), stronger effect = lower value 1.04 | S. cerevisiae deletion strains, locus YLR342W, strain FKS1, stronger effect = lower value 1.01 | S. cerevisiae deletion strains, locus YLR357W, strain rsc2, stronger effect = lower value 1.09 | S. cerevisiae deletion strains, locus YLR370C, strain arc18, stronger effect = lower value 0.99 | S. cerevisiae deletion strains, locus YLR371W, strain rom2, stronger effect = lower value 0.976 | S. cerevisiae deletion strains, locus YLR384C, strain iki3, stronger effect = lower value 1 | S. cerevisiae deletion strains, locus YLR418C, strain cdc73, stronger effect = lower value 1.03 | S. cerevisiae deletion strains, locus YML016C, strain PPZ1, stronger effect = lower value 1.01 | S. cerevisiae deletion strains, locus YML032C, strain rad52, stronger effect = lower value 1.01 | S. cerevisiae deletion strains, locus YML120C, strain ndi1, stronger effect = lower value 0.993 | S. cerevisiae deletion strains, locus YML124C, strain tub3, stronger effect = lower value 0.995 | S. cerevisiae deletion strains, locus YMR058W, strain fet3, stronger effect = lower value 1.01 | S. cerevisiae deletion strains, locus YMR078C, strain ctf18, stronger effect = lower value 0.984 | S. cerevisiae deletion strains, locus YMR125W, strain sto1, stronger effect = lower value 0.992 | S. cerevisiae deletion strains, locus YMR129W, stronger effect = lower value 1 | S. cerevisiae deletion strains, locus YMR205C, strain PFK2, stronger effect = lower value 0.994 | S. cerevisiae deletion strains, locus YMR223W, strain ubp8, stronger effect = lower value 1.01 | S. cerevisiae deletion strains, locus YMR231W, strain pep5, stronger effect = lower value 1.01 | S. cerevisiae deletion strains, locus YMR263W, strain SAP30, stronger effect = lower value 1 | S. cerevisiae deletion strains, locus YMR307W, strain GAS1, stronger effect = lower value 1.07 | S. cerevisiae deletion strains, locus YNL067W, strain RPL9B, stronger effect = lower value 1.01 | S. cerevisiae deletion strains, locus YNL071W, strain lat1, stronger effect = lower value 1.01 | S. cerevisiae deletion strains, locus YNL153C, strain GIM3, stronger effect = lower value 1.03 | S. cerevisiae deletion strains, locus YNL183C, strain NPR1, stronger effect = lower value 0.987 | S. cerevisiae deletion strains, locus YNL209W, strain ssb2, stronger effect = lower value 1.01 | S. cerevisiae deletion strains, locus YNL233W, strain BNI4, stronger effect = lower value 1.03 | S. cerevisiae deletion strains, locus YNL248C, strain rpa49, stronger effect = lower value 1.09 | S. cerevisiae deletion strains, locus YNL250W, strain rad50, stronger effect = lower value 0.929 | S. cerevisiae deletion strains, locus YNL271C, strain bni1, stronger effect = lower value 0.988 | S. cerevisiae deletion strains, locus YNL298W, strain CLA4, stronger effect = lower value 1.01 | S. cerevisiae deletion strains, locus YNL307C, strain MCK1, stronger effect = lower value 0.983 | S. cerevisiae deletion strains, locus YNL322C, strain KRE1 (second series), stronger effect = lower value 1 | S. cerevisiae deletion strains, locus YNR049C, strain mso1, stronger effect = lower value 1 | S. cerevisiae deletion strains, locus YNR052C, strain pop2, stronger effect = lower value 1.01 | S. cerevisiae deletion strains, locus YOL006C, strain TOP1, stronger effect = lower value 1.02 | S. cerevisiae deletion strains, locus YOL012C, strain htz1 1.03 | S. cerevisiae deletion strains, locus YOL147C, strain pex11, stronger effect = lower value 0.998 | S. cerevisiae deletion strains, locus YOR001W, strain rrp6, stronger effect = lower value 0.987 | S. cerevisiae deletion strains, locus YOR061W, strain CKA2, stronger effect = lower value 1.01 | S. cerevisiae deletion strains, locus YOR069W, strain VPS5, stronger effect = lower value 0.999 | S. cerevisiae deletion strains, locus YOR070C, strain gyp1, stronger effect = lower value 0.998 | S. cerevisiae deletion strains, locus YOR080W, strain dia2, stronger effect = lower value 1 | S. cerevisiae deletion strains, locus YOR083W, strain WHI5, stronger effect = lower value 0.991 | S. cerevisiae deletion strains, locus YOR106W, strain vam3, stronger effect = lower value 1.01 | S. cerevisiae deletion strains, locus YOR136W, strain idh2, stronger effect = lower value 0.994 | S. cerevisiae deletion strains, locus YOR144C, strain elg1, stronger effect = lower value 1 | S. cerevisiae deletion strains, locus YOR184W, strain ser1, stronger effect = lower value 0.996 | S. cerevisiae deletion strains, locus YOR231W, strain MKK1, stronger effect = lower value 1.02 | S. cerevisiae deletion strains, locus YOR265W, strain rbl2, stronger effect = lower value 1.01 | S. cerevisiae deletion strains, locus YOR270C, strain vph1, stronger effect = lower value 1.05 | S. cerevisiae deletion strains, locus YOR290C, strain snf2, stronger effect = lower value 0.958 | S. cerevisiae deletion strains, locus YOR316C, strain cot1, stronger effect = lower value 0.994 | S. cerevisiae deletion strains, locus YPL051W, strain arl3, stronger effect = lower value 1 | S. cerevisiae deletion strains, locus YPL078C, strain atp4, stronger effect = lower value 0.997 | S. cerevisiae deletion strains, locus YPL106C, strain sse1, stronger effect = lower value 0.957 | S. cerevisiae deletion strains, locus YPL240C, strain hsp82, stronger effect = lower value 0.993 | S. cerevisiae deletion strains, locus YPL241C, strain CIN2, stronger effect = lower value 1 | S. cerevisiae deletion strains, locus YPL256C, strain CLN2, stronger effect = lower value 1.07 | S. cerevisiae deletion strains, locus YPR119W, strain clb2, stronger effect = lower value 0.981 | S. cerevisiae deletion strains, locus YPR141C, strain kar3, stronger effect = lower value 0.982 | S. cerevisiae deletion strains, locus YPR163C, strain tif3, stronger effect = lower value 0.993 | S. cerevisiae deletion strains, locus YPR167C, strain met16, stronger effect = lower value 0.98 | S. cerevisiae deletion strains, strain wtn01, stronger effect = lower value 0.958 | S. cerevisiae strains, strain wild type, stronger effect = lower value 1.01
